Experimental findings from PubChem BioAssay AID1566 (Sanford-Burnham Center for Chemical Genomics, 2009) are described below.

Among all 290,000 compounds or so, about 1,800 (0.62%) were called active. The entries come from a sample that favours actives as a whole. Values without a mark were called inactive. Cut-off read from the data, not from the text of the source: active = inhibition above about 50%; inactive = the rest.

A word on the inhibition: it is the relative decrease from the control value, in per cent.

The test in a line: NOD2 signaling inhibitors, cell-based, luminescence, uHTS, HEK293 (AID 1566). The following applies: HEK293 NOD2/NF-kB luciferase reporter, at 4 µM, stronger effect = higher value. For orientation: A reporter such as luciferase makes a cellular process visible.
In the case of `CCC1c2ccc(C)n2CCN1C(=O)Nc1cc(Cl)ccc1OC` (configuration not stated), the inhibition was 13.8%. `Cc1oc2c(C)c3oc(=O)c(CCC(=O)NCCCCCC(=O)O)c(C)c3cc2c1C`: the inhibition was 18.8%. Consider `COc1cc(COc2ccc(-c3nnco3)cc2)ccc1OC(F)F`, for which the inhibition is 6.2%.

Consider `CCCc1cc(C(=O)Nc2ccc(C(=O)c3ccc(F)cc3)cc2)n(C)n1`, for which the inhibition was 18.5%. Turning to `N#Cc1c(NCCN)nc(-c2ccccc2)c2c1CCCC2`, the inhibition was 10.4%. With `Cc1nc(SCC(=O)Nc2ccnc3ccccc23)n[nH]1` the figure was 17.9%; with `O=C(Nc1ccncc1)c1c(F)c(F)c(F)c(F)c1F`, 8.8%. For `CC(=O)N[C@@H](C)c1nc2ccccc2n1CCCN1CCN(c2nc(-c3ccc(C)cc3)cs2)CC1` the value was 44.3%.

For `Cc1cc(C(=O)COC(=O)c2ccccc2O)c(C)n1Cc1cccs1`, the inhibition is 89.6% (active). With `O=c1[nH]c(SCc2ccccc2F)nc2ccccc12`, the inhibition is 8.9%.

As for `CCCNC(=S)N1CCC(C(=O)c2ccc(OC)cc2)CC1`, the inhibition is 15.3%. Regarding `Cc1cc(-c2ccccc2)nc(Cl)c1C#N`, the inhibition is 17.2%. For `O=C(N/N=C/c1cc([N+](=O)[O-])ccc1O)c1ccc(COc2ccc3c(c2)CCC3)o1` the value was 50.4% (active); for `COc1cc(/C=C2\CC/C(=C\c3cc(OC)c(OC)c(OC)c3)C2=O)cc(OC)c1OC`, -18.8%; for `Cc1ccc(C)c(OCC(=O)Nc2nc3ccc([N+](=O)[O-])cc3s2)c1`, 25.2%. With `Cc1ccc(NC(=O)C2=NNC(=O)CC2)cc1F` the figure was -17.2%.

With `CNC(=O)CN(c1cc([N+](=O)[O-])ccc1OC)S(C)(=O)=O`, the inhibition was 12.6%. With `CC(=O)Nc1ccc(NC(=O)CSc2nc3c([nH]c4ccccc43)c(=O)n2-c2ccccc2F)cc1` the figure was 34.3%; with `BrC(=C\c1ccccc1)/C=N/Nc1nc(N2CCOCC2)nc(N2CCOCC2)n1`, -54.1%; with `Cc1n[nH]c(=O)nc1NC1CCCCC1`, 3%.

Consider `CCOC(=O)C(=CNc1ccc(NC2=NCC(C)S2)cc1)C(=O)OCC` (configuration not stated), for which the inhibition is 55.5% (active).

`Cc1cccc(-n2ncc3c(N(C)Cc4ccccc4)ncnc32)c1`: the inhibition is -120%. For `CC(=O)Nc1ccc(NC(=O)C2CCC(CNS(=O)(=O)c3cccc4nsnc34)CC2)cc1` (configuration not stated) the value was -8.1%; for `COc1ccc(C)cc1Nc1n[n+](-c2ccccc2)c(-c2ccc(N(C)C)cc2)s1`, 8.3%; for `Cc1cc(C(=O)COc2cccnc2[N+](=O)[O-])c(C)n1-c1ccccc1`, 20.6%. With `CC[n+]1c(/C=C/c2ccc(OC)c(OC)c2)ccc2ccccc21` the figure was -117%; with `N#Cc1cc(-c2ccccc2)nc(Oc2ccccc2)n1`, 10.8%; with `CCc1oc2ccccc2c1C(=O)CCN1CCCCC1`, 3.9%. Consider `COc1ccc(C(=O)CSc2cc(C)nc3nc(C)nn23)cc1OC`, for which the inhibition was 14%. With `COCCNC(=S)N1CCN(c2nc(-c3ccc(Cl)cc3)cs2)CC1` the figure was 35.9%.

As to `Clc1ccc(-n2ncc3c(N4CCCCCC4)ncnc32)cc1`, the inhibition is 70.6% (active). For `N#CC(c1ccc(Cl)cc1)c1ccc2c(C(F)(F)F)cc(C(F)(F)F)nc2n1` (configuration not stated) the value was 44.4%. For `Cc1cccc(N2CCN(C(=O)C3CCCCC3)CC2)c1C` the value was -34.8%; for `O=C(CC1CC2CCC1C2)OCC(=O)c1c[nH]c2ccccc12` (configuration not stated), 12.6%; for `CCN(CC)S(=O)(=O)c1ccc2nnn(O)c2c1`, -3.6%.

With `Cc1ccc(OC(=O)COc2ccccc2C)c(-n2nc3ccccc3n2)c1`, the inhibition is 3%. For `O=C(NC1=NCCS1)C1COc2ccccc2O1` (configuration not stated) the value was 63.1% (active); for `CC(=O)c1sc(-c2ccc(F)cc2F)nc1C`, -0.7%. With `CCOc1ccc(NC(=O)CC2C(=O)N(c3ccccc3)C(=O)N2CCc2cccs2)cc1` (configuration not stated) the figure was 23.4%; with `CCCNC(=O)CCCN1C(=O)c2ccccc2Sc2ncccc21`, 7.1%; with `Cc1ccc(NC(=O)c2cc(C)nc3ccccc23)c(C)c1`, 1.4%. For `Oc1ccc(N=Nc2c(O)ccc3ccccc23)cc1` the value was 17%. On to `CN1CCN(c2ccc(-c3ccc4ccccc4n3)cc2)CC1`, for which the inhibition was 79.9% (active). As to `O=C(NC(Cc1ccc2c(c1)OCO2)C(=O)NC(Cc1ccccc1)C(=O)O)c1ccccc1` (configuration not stated), the inhibition is 0%. With `Cc1ccc(S(=O)(=O)Nc2ccccc2-c2ccccc2)cc1` the figure was -12.5%; with `CN(C)C1(CNC(=O)C2CCN(S(=O)(=O)c3cc(Cl)ccc3Cl)CC2)CCCCC1`, -8.8%. For `Cn1c(Oc2ccc(Cl)cc2)c(C=O)c2ccccc21` the value was 48.5%; for `Cc1ccc(-n2c(C)nc3ncnc(-c4ccccc4)c32)cc1`, 17.9%. Take `CCOC(=O)N1CCN(C(=O)c2ccc(Cn3c(=S)[nH]c4cc(C(=O)OC)ccc4c3=O)cc2)CC1`: the inhibition was 24.9%. With `Cc1ccc(-c2nc(CS(=O)CC(=O)NCCCN3CCN(Cc4ccccc4)CC3)c(C)o2)cc1` (configuration not stated), the inhibition is 28.9%. With `NC(=O)CSc1nc2ccccc2c(=O)n1Cc1ccccc1` the figure was 5.3%; with `CCS(=O)(=O)N1CCN=C1SCc1cccc(F)c1`, 8.5%. Turning to `COCCn1c(C)cc(C(=O)COC(=O)c2ccc(Br)o2)c1C`, the inhibition was 4.7%.

Regarding `Cc1nn(-c2ccccc2)c2nc(C(F)(F)F)[nH]c(=O)c12`, the inhibition is 30.5%. With `COc1ccc(CC(=O)Nc2nc(-c3ccc(F)c(F)c3)cs2)cc1` the figure was 15.8%; with `COc1ccccc1C1(O)C(=O)Nc2ccccc21` (configuration not stated), 24.1%. With `CCOc1cc(/C=N/NC(=O)c2cc(C3CC3)[nH]n2)ccc1O` the figure was -2.8%; with `N[C@@H](CO)c1nnc([C@H](CC(=O)O)NC(=O)C2CCNCC2)o1`, -3.6%.

Regarding `CCn1nc(C(=O)OCC(=O)c2cc(C)n(Cc3cccs3)c2C)c2ccccc2c1=O`, the inhibition is -20.7%. For `COc1ccccc1C(CNc1ncnc2sc(C)c(C)c12)N(C)C` (configuration not stated) the value was 18.9%; for `Cc1ccc(-n2c(C)cc(/C=N/NC(=O)c3ccncc3)c2C)c(C)c1`, 7%; for `COc1ccc(/C=N/NC(=O)c2sc(C)nc2C)cc1`, 13.6%.

With `CC1CCCCN1C(=O)c1ccc(C(=O)N2CCCCC2C)cc1` (configuration not stated), the inhibition is 5%. With `COC(=O)c1ccc(C(=O)NC(=S)Nc2nc3c(s2)CCCC3)cc1` the figure was 5.1%; with `O=C(Nc1ccc(Cl)cc1)c1cc(Br)ccc1OCC(=O)N1CCOCC1`, 40%. As for `CCOc1ccc(C(=O)CSCCC(=O)O)cc1`, the inhibition was 53.4% (active). For `COC(=O)Cc1[nH]n(-c2nc3ccccc3s2)c(=O)c1C(C)=O` the value was -18.8%; for `CS(=O)(=O)Nc1ccccc1C(=O)NCCSCc1ccccc1`, -4.8%; for `CCc1sc(NC(C)=O)nc1-c1ccccc1`, -49.5%. With `CC(C)c1ccc(C(C(=O)NC2CCCC2)N(C(=O)c2csnn2)C2CC2)cc1` (configuration not stated) the figure was 12.1%; with `O=C(c1ccncc1)c1ccc(NS(=O)(=O)c2ccc(Br)s2)cc1`, 23.1%; with `Nc1nonc1C(=O)N/N=C/c1ccc(Br)o1`, 4.7%. With `COc1ccc(Nc2cc3n(c(=O)n2)CCc2cc(OC)c(OC)cc2-3)cc1` the figure was -35.6%.

Take `CCOc1cccc(-c2nnc3sc(C4CCCCC4)nn23)c1`: the inhibition is 20.8%. Regarding `O=C(CCl)N(c1ccccc1)C1CCS(=O)(=O)C1` (configuration not stated), the inhibition is 1.5%. For `CCCc1ccc(-c2ccc(/C=C/C(=O)O)cc2)nc1` the value was 78.4% (active). On to `CCCCCCn1c(NCC)nc2c1c(=O)n(C)c(=O)n2C`, for which the inhibition is 30%. With `Cc1cc(C(C)(C)C)cc(C)c1C[n+]1ccc2ccccc2c1` the figure was 52.3% (active); with `O=C(Cc1ccc([N+](=O)[O-])cc1)N/N=C/c1ccc([N+](=O)[O-])o1`, 33.1%; with `COc1cc(CC(=O)Nc2ccc3c(c2)CCC3)cc(OC)c1OC`, 24.2%.

Regarding `COc1ccc(Cn2c(=O)[nH]c3cc(C(=O)N4CCN(c5ccccn5)CC4)ccc3c2=O)cc1`, the inhibition is 3%. For `CNC(C)C#Cc1ccc2c(=O)c3c(OC)cccc3oc2c1` (configuration not stated) the value was -33.5%; for `Cc1cccc(-c2nc3c(c(SCC(=O)N4CCOCC4)n2)Cc2c(CO)cnc(C)c2O3)c1`, 42.3%; for `O=C(Nc1ccc(Cl)cc1C(F)(F)F)c1ccccc1Cl`, 3.5%. For `CC1CCN(c2ccc(S(=O)(=O)N3CCC(C)CC3)cc2N)CC1` the value was 50.3% (active); for `O=C(/C=C\Nc1ccc2c(c1)OCO2)c1ccccn1`, 33.4%; for `COc1ccc(/C=N/NC(=O)CC#N)cc1Oc1nc(Cl)ncc1F`, -4%. With `CN1/C(=C\C=C(/C#N)C(=O)Nc2ccccc2F)C(C)(C)c2ccccc21` the figure was 23.2%. Turning to `COc1ccc(CN(C)S(=O)(=O)c2nnc(NC(=O)c3cccc(OC)c3)s2)cc1`, the inhibition was 29.7%. `Cc1cc(C)c(S(=O)(=O)Nc2cc(SCC(=O)O)c(O)c3ccccc23)cc1C`: the inhibition is 29.2%. With `O=[N+]([O-])c1ccc(Nc2ccccc2)c2nonc12` the figure was 42%.

Turning to `O=C(Nc1ccc(Cl)cc1)c1ccncc1`, the inhibition was -5%. For `COc1ccc(S(=O)(=O)N/N=C\c2ccc([N+](=O)[O-])o2)c(OC)c1` the value was 52.1% (active). On to `COC(=O)[C@H](C)NC(=O)NC1CCCc2ccccc21` (some centres not stated), for which the inhibition was 3.2%.

`O=[N+]([O-])c1ccc(-c2cnc3ccccc3n2)cc1`: the inhibition was -35.5%.

In the case of `CC(C(=O)Nc1cc([N+](=O)[O-])ccc1Cl)N1CCN(c2ccc(O)cc2)CC1` (configuration not stated), the inhibition was 1.4%. With `COc1ccc(S(=O)(=O)N2CCCCC2)cc1NC(=O)CN(C)C1CCCCC1` the figure was 8%.
